Structures are written as SMILES. Calls of active or inactive are those of the source.

This assay in a line: CREB reporter modulators under forskolin, primary screen, cell-based, PC12, CRE-LacZ reporter, forskolin-stimulated (AID 1146).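 Also: PC12 cells with 6xCRE LacZ reporter stimulated by forskolin 10 µM; beta-galactosidase reporter signal reflecting CREB driven transcription.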 Particulars: luminescence, 4.5 h, higher = more signal, called active from +8 up or from −8 down.
For the molecule `CO[C@H]1O[C@H](CO)[C@@H](OC(=O)Nc2ccccc2)[C@@H]2OC(=O)[C@H](Cc3ccccc3)C/C=C/C[C@@H](Cc3ccccc3)C(=O)O[C@@H]12`, the z-score is -1.36 (inactive).

For the molecule `CCCCC(=C=CC[C@@H](O)c1ccc(OCCO)cc1)C[C@@H](O)c1ccccn1`, the z-score is -0.0387 (inactive).

As for `C=CCC(OC(C)=O)[C@@H]1[C@@H](N(Cc2cccc3ccccc23)C(=O)c2ccc(-c3ccccc3)cc2)c2cc(OCCCO)ccc2N1C(=O)c1ccc2ccccc2n1` (stereo not given in full), the z-score was 0.481 (inactive).

In the case of `COCCOC(=O)N1C(=O)[C@@]2(c3cc(C#CC4(O)CCCCCC4)ccc31)[C@H](c1ccc(OCCO)cc1)N1[C@H](c3ccccc3)[C@H](c3ccccc3)OC(=O)[C@H]1[C@@H]2C(N)=O`, the z-score is 0.595 (inactive).

Turning to `COc1ccc([Si](C)(C)[C@H]2[C@H](CCO)O[C@@]3(C(=O)N(Cc4ccc(N5CCOC5=O)cc4)c4ccccc43)[C@@H]2C)cc1`, the z-score is -2.06 (inactive).

As to `Cc1c(-c2ccc(-c3ccc(Cl)c(Cl)c3)o2)nc(-c2ccccc2)c2c1CO[Si]2(C(C)C)C(C)C`, the z-score was 1.86 (inactive).

For `O=C1OCCC=C[C@H]2OC34C=CCN(CCN5CCOCC5)C(=O)[C@H]3N(CCCO)C(=O)[C@@H]4C12` (stereo not given in full), the z-score was 1.74 (inactive).

For the molecule `COC(=O)[C@@]1(Cc2ccc(F)cc2)[C@H]2c3cc(C(=O)N(C)C)n(CCO)c3C[C@H]2CN1C(=O)c1ccccc1`, the z-score is 0.0355 (inactive).

Take `CC(C)C[C@H]1NC(=O)[C@@H](C)NC(=O)[C@@]23C(=O)N[C@@H](Cc4ccccc4)C2[C@H](C)[C@@]2(C)O[C@H]2C3/C=C/C/C=C\CNC1=O` (stereo not given in full): the z-score is -0.435 (inactive).

As for `N#Cc1ccc(C(O)C2C=CC3C(=O)N(c4ccccc4)C(=O)C3N2Nc2ccc([N+](=O)[O-])cc2)cc1` (stereo not given), the z-score is -1.24 (inactive).

For `CN(C)CCCC[C@@H]1NC(=O)[C@@H]2C[C@H](C(=O)NCc3ccc(F)cc3)[C@H](c3ccc(O)cc3)N2C1=O`, the z-score was -0.636 (inactive).

For `CC(=O)c1ccc(C(O)C2C=CC3C(=O)N(C)C(=O)C3N2NC(=O)OC(C)(C)C)cc1` (stereo not given), the z-score is 1.51 (inactive).

For `CO[C@H]1O[C@H](CO)[C@@H](OC(=O)Nc2ccc3c(c2)OCO3)[C@@H]2OC(=O)[C@@H](Cc3ccccc3)C/C=C/C[C@H](Cc3ccccc3)C(=O)O[C@@H]12`, the z-score is -0.601 (inactive).

Turning to `O=C1NC(=O)C2C1C=CC(C(O)c1cccc(O)c1)N2Nc1ccc(Cl)cc1Cl` (stereo not given), the z-score was -0.45 (inactive).

As to `Cc1ccc(S[C@]2(C(=O)NCCCN(C)C)CC(=O)N(Cc3ccccc3Cl)[C@@H]2c2ccc(CO)cc2I)cc1`, the z-score is 0.752 (inactive).

In the case of `O=c1cccc(-c2ccccc2C(F)(F)F)o1`, the z-score was -0.12 (inactive).

As to `COCCOC(=O)N1C(=O)[C@@]2(c3cc(C#CCC(C(=O)OC)C(=O)OC)ccc31)[C@H](c1ccc(OCCO)cc1)N1[C@H](c3ccccc3)[C@H](c3ccccc3)OC(=O)[C@H]1[C@@H]2C(=O)N1CCCCCCC1`, the z-score is -0.553 (inactive).

With `C[C@H]1NC(=O)C([C@@H](C)OCc2ccccc2)NC(=O)[C@@]23C(=O)N[C@@H](Cc4ccccc4)C2[C@H](C)[C@@]2(C)O[C@H]2C3/C=C/C/C=C\CNC1=O` (stereo not given in full), the z-score is -0.836 (inactive).

With `COCC(=C=CC[C@@H](O)c1cccc(OCCO)c1)C[C@@H](O)COCc1ccccc1`, the z-score is -0.352 (inactive).

Consider `C=C(CCCC)C(=O)CC[C@H](OC(C)=O)c1ccccc1OCCO`, for which the z-score is -0.195 (inactive).

As to `CCC[C@@H]1C=C(C(=O)OCC)[C@H](c2ccccc2)N1S(=O)(=O)c1ccc(C)cc1`, the z-score was -0.578 (inactive).

`COCCOC(=O)N1C(=O)[C@@]2(c3cc(C#CC4(O)CCCCCC4)ccc31)[C@H](C(=O)N1CCc3cc(OC)c(OC)cc3C1)[C@H]1C(=O)O[C@H](c3ccccc3)[C@H](c3ccccc3)N1[C@@H]2c1ccc(O)cc1`: the z-score is 8.06 (active).

For the molecule `Cc1ccc(F)cc1S(=O)(=O)N[C@@H]1CCN(Cc2ccc3c(c2)OCO3)C1`, the z-score was -0.714 (inactive).

On to `COCCOC(=O)N1C(=O)[C@@]2(c3cc(C#CC4(O)CCCCCC4)ccc31)[C@H](c1ccc(OCCO)cc1)N1[C@H](c3ccccc3)[C@H](c3ccccc3)OC(=O)[C@H]1[C@@H]2C(=O)N1CCCCCCC1`, for which the z-score is -0.325 (inactive).

In the case of `CC(c1ccccc1)C(O)C1C=CC2C(=O)N(c3ccccc3)C(=O)C2N1Nc1ccc(C#N)cc1` (stereo not given), the z-score was 0.721 (inactive).

The values are drawn from PubChem BioAssay.
